Measurements: PubChem BioAssay (Tox21)
Records with an inconclusive call do not appear. Entries that show only a call come without a potency. Activity calls are given as the source filed them. The call rests on the fitted dose curve.

assay: qHTS assay to identify small molecule antagonists of the estrogen receptor alpha (ER-alpha) signaling pathway using the BG1 cell line (AID 743080); conditions: BG1Luc4E2 ERE-luciferase antagonist mode, luminescence; series mostly up to 70.3 µM;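 further: BG1 cells stimulated with 17beta-estradiol alongside compound; nearly all actives have a fitted effect of over 25% in size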
From the text: National Center for Advancing Translational Sciences [NCATS]
NIH Chemical Genomics Center [NCGC]
U.S. Environmental Protection Agency [EPA]
National Institutes of Environmental Health Sciences [NIEHS]
National Toxicology Program [NTP]
U.S. Food and Drug Administration [FDA]
Estrogen receptor (ER), a nuclear hormone receptor, plays an important role in development, metabolic homeostasis and reproduction. Endocrine disrupting chemicals (EDCs) and their interactions with steroid hormone receptors like ER causes disruption of normal endocrine function. Therefore, it is important to understand the effect of environmental chemicals on the ER signaling pathway. To identify ER antagonists, BG1-Luc-4E2 cell line (provided by Dr. Michael Denison from University of California) has been used to screen the Tox21 10K compound library. BG1Luc4E2 cell line endogenously expresses full-length ER-alpha and is stably transfected with a plasmid containing four estrogen responsive elements (ERE) upstream of a luciferase reporter gene.
Tox21 Assay Protocol Summary:
BG1-Luc-4E2 cells were cultured in phenol red free assay medium containing 10% charcoal stripped FBS for 5 days before the assay was performed. The cells were dispensed at 4,000 cells/4 uL of assay medium per well into white wall/solid-bottom 1536-well plates using a Multidrop Combi (ThermoFisher Scientific, Waltham, MA) dispenser. The assay plates were incubated at a 37C and 5% CO2 for 24 h, and then 23 nL of compounds dissolved in DMSO, positive controls or DMSO only was transferred to the assay plate using a Pintool station (Kalypsys, San Diego, CA), followed by addition of 1 uL of 17beta-estradiol in assay medium using a Flying Reagent Dispenser (Aurora Discovery, San Diego, CA). After the plates were incubated at 37 C and 5% CO2 for 21.5 h, 1 uL of CellTiter-Fluor reagent (Promega, Madison, WI) of measuring cytotoxicity was added using Flying Reagent Dispenser (FRD) to each well. The assay plates were incubated at 37 C and 5% CO2 for additional 30 min and the fluorescence intensity was quantified by a ViewLux plate reader (PerkinElmer, Shelton, CT). For measuring luciferase reporter gene activity, 4 uL of ONE-Glo reagent (Promega) was added to each plate using an FRD and luminescence was quantified by a ViewLux plate reader after 30 min incubation at room temperature.
Potency means the concentration at half of the fitted maximal effect.

Question: With `Cc1cc(O)c2c(c1)O[C@@]1(C)CC[C@H]3C(C)(C)CCCC34CO[C@@H]2[C@H]41` (stereo not given in full) as the compound, how does the Potency read?
Answer: 26.6 µM (active)

Question: With `CC(C)(CO)[C@@H](O)C(=O)NCCC(=O)NCCSSCCNC(=O)CCNC(=O)[C@H](O)C(C)(C)CO` as the compound, how does the Potency read?
Answer: inactive

Question: With `O=C(CCCCCCCCCCCCC1CCCC1)Nc1ccc(S(=O)(=O)c2ccc(NC(=O)CCCCCCCCCCCCC3CCCC3)cc2)cc1` as the compound, how does the Potency read?
Answer: inactive

Question: With `C#C[C@]1(O)CC[C@H]2[C@@H]3CCC4=CCCC[C@@H]4[C@H]3C(=C)C[C@@]21CC` as the compound, how does the Potency read?
Answer: inactive

Question: With `COc1cc(S(C)=O)ccc1-c1nc2ncccc2[nH]1` (stereo not given) as the compound, how does the Potency read?
Answer: inactive

Question: Which Potency does the source give for `CNCC(O)c1ccc(OC(=O)C(C)(C)C)c(OC(=O)C(C)(C)C)c1` (stereo not given) here?
Answer: inactive

Question: For `CO[C@H]1C[C@@H]2CC[C@@H](C)[C@@](O)(O2)C(=O)C(=O)N2CCCC[C@H]2C(=O)O[C@H]([C@H](C)C[C@@H]2CC[C@@H](OC(=O)C(C)(CO)CO)[C@H](OC)C2)CC(=O)[C@H](C)/C=C(\C)[C@@H](O)[C@@H](OC)C(=O)[C@H](C)C[C@H](C)/C=C/C=C/C=C/1C`, which Potency is on record?
Answer: inactive

Question: For `COCC(=O)Nc1cc(Sc2ccccc2)ccc1N=C(NC(=O)OC)NC(=O)OC`, which Potency is on record?
Answer: inactive

Question: For `CCN(CC)c1ccc(N=Nc2ccc(S(=O)(=O)N(C)C)cc2)c(S(=O)(=O)NCC[n+]2ccccc2)c1`, which Potency is on record?
Answer: inactive

Question: For `COC(F)(F)C(Cl)Cl`, which Potency is on record?
Answer: inactive

Question: With `CN1[C@@H]2CCC[C@H]1CC(NC(=O)c1nn(C)c3ccccc13)C2` (stereo not given in full) as the compound, how does the Potency read?
Answer: inactive

Question: Which Potency does the source give for `CCN(CC)CCC(=O)N1c2ccccc2Sc2ccc(Cl)cc21` here?
Answer: inactive

Question: For `O=C(NOC[C@H](O)CO)c1ccc(F)c(F)c1Nc1ccc(I)cc1F`, which Potency is on record?
Answer: inactive

Question: Which Potency does the source give for `CN(CC(=O)N1CCOCC1)Cc1c(Cl)cccc1NC(=O)c1ccccc1` here?
Answer: inactive

Question: Which Potency does the source give for `CC(CN1c2ccccc2Sc2ccc(S(=O)(=O)N(C)C)cc21)N(C)C` (stereo not given) here?
Answer: inactive

Question: For `CC(=O)O[C@H]1C[C@@]2(C)[C@@H](C[C@@H](O)[C@H]3[C@@]4(C)CC[C@@H](O)[C@@H](C)[C@@H]4CC[C@@]32C)/C1=C(\CCC=C(C)C)C(=O)O`, which Potency is on record?
Answer: inactive

Question: For `Cc1c(O)cc2c(c1C)O[C@](C)(CCC[C@H](C)CCC[C@H](C)CCCC(C)C)CC2`, which Potency is on record?
Answer: inactive

Question: For `CCCCC(=O)N(Cc1ccc(-c2ccccc2-c2nn[nH]n2)cc1)[C@@H](C(=O)O)C(C)C`, which Potency is on record?
Answer: inactive

Question: For `CC(=O)Oc1c(C)cc(OCC(O)CNC(C)C)c(C)c1C` (stereo not given), which Potency is on record?
Answer: inactive

Question: Which Potency does the source give for `CN(C)CCC=C1c2ccccc2C(C)(C)c2ccccc21` here?
Answer: inactive

Question: With `NC(Cc1ccccc1)C(=O)O` (stereo not given) as the compound, how does the Potency read?
Answer: inactive

Question: For `[O]=[Bi][O]C(=O)[O][Bi]=[O]`, which Potency is on record?
Answer: inactive

Question: Which Potency does the source give for `c1cnc2cc3c(cc2n1)[C@@H]1CNC[C@H]3C1` here?
Answer: inactive

Question: With `COC(=O)C1=C(C)NC(C)=C(C(=O)O[C@H]2CCN(Cc3ccccc3)C2)[C@H]1c1cccc([N+](=O)[O-])c1` as the compound, how does the Potency read?
Answer: inactive

Question: For `O=P(O)(O)OC(Cn1cncn1)(Cn1cncn1)c1ccc(F)cc1F`, which Potency is on record?
Answer: inactive

Question: For `OCC(O)COc1ccc(Cl)cc1` (stereo not given), which Potency is on record?
Answer: inactive

Question: Which Potency does the source give for `NCCCNCCCCNC(=O)C(O)NC(=O)CCCCCCN=C(N)N` (stereo not given) here?
Answer: inactive

Question: Which Potency does the source give for `CO/N=C(\C(=O)N[C@@H]1C(=O)N2C(C(=O)OCOC(=O)C(C)(C)C)=C(/C=C\c3scnc3C)CS[C@H]12)c1csc(N)n1` here?
Answer: inactive

Question: For `C=CCOc1ccc(CC(=O)O)cc1Cl`, which Potency is on record?
Answer: inactive

Question: For `CCCCC(F)(F)[C@@]1(O)CC[C@H]2[C@@H](CC(=O)[C@@H]2CCCCCCC(=O)O)O1`, which Potency is on record?
Answer: inactive

Question: Which Potency does the source give for `C/C(=C(\CCOC(=O)c1ccccc1)SS/C(CCOC(=O)c1ccccc1)=C(/C)N(C=O)Cc1cnc(C)nc1N)N(C=O)Cc1cnc(C)nc1N` here?
Answer: inactive

Question: With `CC(Oc1ccccc1)C(=O)N[C@@H]1C(=O)N2[C@@H]1SC(C)(C)[C@@H]2C(=O)O` (stereo not given in full) as the compound, how does the Potency read?
Answer: inactive

Question: With `NC[C@@H]1O[C@H](O[C@H]2[C@@H](O)[C@H](O[C@@H]3[C@@H](O)[C@H](N)C[C@H](N)[C@H]3O[C@H]3O[C@H](CN)[C@@H](O)[C@H](O)[C@H]3N)O[C@@H]2CO)[C@H](N)[C@@H](O)[C@@H]1O` as the compound, how does the Potency read?
Answer: inactive

Question: With `CC(C)[C@@H]1CC[C@@H](C)C[C@H]1OC(=O)c1ccccc1O` as the compound, how does the Potency read?
Answer: inactive

Question: Which Potency does the source give for `O=[N+]([O-])O[C@@H]1CO[C@H]2[C@@H]1OC[C@@H]2O` here?
Answer: inactive

Question: Which Potency does the source give for `O=C(COc1ccc(Cl)cc1)OCCNC12CC3CC(CC(C3)C1)C2` here?
Answer: inactive

Question: For `Clc1ccc(COC(Cn2ccnc2)c2ccc(Cl)cc2Cl)c(Cl)c1` (stereo not given), which Potency is on record?
Answer: inactive

Question: For `C[N+](C)(CCCCCC[N+](C)(C)C1c2ccccc2-c2ccccc21)C1c2ccccc2-c2ccccc21`, which Potency is on record?
Answer: inactive

Question: For `CC(C)[C@H](N)C(=O)OCC(CO)OCn1cnc2c(=O)[nH]c(N)nc21` (stereo not given in full), which Potency is on record?
Answer: inactive

Question: For `COc1ccc(C2(C#N)CCC(C(=O)O)CC2)cc1OC1CCCC1` (stereo not given), which Potency is on record?
Answer: inactive
